Test results: PubChem BioAssay AID1159580 (chemical genetic matrix, 2015)
Among all 5,500 compounds or so, about 2,000 (36%) were called active. Another 18% or so got no clear call; they are omitted. Cut-off read from the data, not from the text of the source: active = normalized growth mostly below about 0.91 (no sharp cut-off); inconclusive = no clear call, values can overlap the other calls; inactive = mostly above about 0.92. Some of the results follow.

Test: chemical genetic growth profiling, strain panel (AID 1159580);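 note: tested at 20 µM; growth read once vehicle control cultures reached saturation at 30 °C; 1 = growth at the plate median or of vehicle wells; lower values mean less growth of the strain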
Conditions: growth OD

Measured: normalized growth

COc1ccc2c(c1)O[C@@H]1COc3cc(OC)c(OC)cc3[C@@H]1C2=O
active: S. cerevisiae deletion strains, locus YJR043C, strain POL32, stronger effect = lower value 0.719 | S. cerevisiae deletion strains, locus YJR075W, strain HOC1, stronger effect = lower value 0.776 | S. cerevisiae deletion strains, locus YKL160W, strain elf1, stronger effect = lower value 0.428 | S. cerevisiae deletion strains, locus YLL001W, strain dnm1, stronger effect = lower value 0.794 | S. cerevisiae deletion strains, locus YLL026W, stronger effect = lower value 0.557 | S. cerevisiae deletion strains, locus YLL041C, strain sdh2, stronger effect = lower value 0.674 | S. cerevisiae deletion strains, locus YLR027C, strain aat2, stronger effect = lower value 0.445 | S. cerevisiae deletion strains, locus YLR102C, strain apc9, stronger effect = lower value 0.696 | S. cerevisiae deletion strains, locus YLR221C, strain rsa3, stronger effect = lower value 0.377 | S. cerevisiae deletion strains, locus YLR258W, strain gsy2, stronger effect = lower value 0.705 | S. cerevisiae deletion strains, locus YLR268W, strain sec22, stronger effect = lower value 0.739 | S. cerevisiae deletion strains, locus YLR320W, strain mms22, stronger effect = lower value 0.228 | S. cerevisiae deletion strains, locus YLR342W, strain FKS1, stronger effect = lower value 0.665 | S. cerevisiae deletion strains, locus YLR371W, strain rom2, stronger effect = lower value 0.854 | S. cerevisiae deletion strains, locus YLR418C, strain cdc73, stronger effect = lower value 0.546 | S. cerevisiae deletion strains, locus YML016C, strain PPZ1, stronger effect = lower value 0.84 | S. cerevisiae deletion strains, locus YML032C, strain rad52, stronger effect = lower value 0.521 | S. cerevisiae deletion strains, locus YML120C, strain ndi1, stronger effect = lower value 0.59 | S. cerevisiae deletion strains, locus YML124C, strain tub3, stronger effect = lower value 0.874 | S. cerevisiae deletion strains, locus YMR058W, strain fet3, stronger effect = lower value 0.537 | S. cerevisiae deletion strains, locus YMR078C, strain ctf18, stronger effect = lower value 0.373 | S. cerevisiae deletion strains, locus YMR125W, strain sto1, stronger effect = lower value 0.612 | S. cerevisiae deletion strains, locus YMR129W, stronger effect = lower value 0.908 | S. cerevisiae deletion strains, locus YMR205C, strain PFK2, stronger effect = lower value 0.23 | S. cerevisiae deletion strains, locus YMR223W, strain ubp8, stronger effect = lower value 0.78 | S. cerevisiae deletion strains, locus YNL067W, strain RPL9B, stronger effect = lower value 0.858 | S. cerevisiae deletion strains, locus YNL071W, strain lat1, stronger effect = lower value 0.246 | S. cerevisiae deletion strains, locus YNL153C, strain GIM3, stronger effect = lower value 0.597 | S. cerevisiae deletion strains, locus YNL233W, strain BNI4, stronger effect = lower value 0.427 | S. cerevisiae deletion strains, locus YNL248C, strain rpa49, stronger effect = lower value 0.814 | S. cerevisiae deletion strains, locus YNL307C, strain MCK1, stronger effect = lower value 0.183 | S. cerevisiae deletion strains, locus YNL322C, strain KRE1 (second series), stronger effect = lower value 0.761 | S. cerevisiae deletion strains, locus YOL147C, strain pex11, stronger effect = lower value 0.25 | S. cerevisiae deletion strains, locus YOR001W, strain rrp6, stronger effect = lower value 0.689 | S. cerevisiae deletion strains, locus YOR069W, strain VPS5, stronger effect = lower value 0.905 | S. cerevisiae deletion strains, locus YOR070C, strain gyp1, stronger effect = lower value 0.528 | S. cerevisiae deletion strains, locus YOR080W, strain dia2, stronger effect = lower value 0.839 | S. cerevisiae deletion strains, locus YOR136W, strain idh2, stronger effect = lower value 0.767 | S. cerevisiae deletion strains, locus YOR144C, strain elg1, stronger effect = lower value 0.573 | S. cerevisiae deletion strains, locus YOR265W, strain rbl2, stronger effect = lower value 0.797 | S. cerevisiae deletion strains, locus YOR270C, strain vph1, stronger effect = lower value 0.593 | S. cerevisiae deletion strains, locus YOR290C, strain snf2, stronger effect = lower value 0.315 | S. cerevisiae deletion strains, locus YOR316C, strain cot1, stronger effect = lower value 0.771 | S. cerevisiae deletion strains, locus YPL051W, strain arl3, stronger effect = lower value 0.803 | S. cerevisiae deletion strains, locus YPL078C, strain atp4, stronger effect = lower value 0.635 | S. cerevisiae deletion strains, locus YPL240C, strain hsp82, stronger effect = lower value 0.714 | S. cerevisiae deletion strains, locus YPR119W, strain clb2, stronger effect = lower value 0.731 | S. cerevisiae deletion strains, locus YPR163C, strain tif3, stronger effect = lower value 0.438 | S. cerevisiae deletion strains, locus YPR167C, strain met16, stronger effect = lower value 0.886 | S. cerevisiae deletion strains, strain wtn01, stronger effect = lower value 0.686 | S. cerevisiae strains, strain wild type, stronger effect = lower value 0.753
inactive: S. cerevisiae deletion strains, locus YJR066W, strain TOR1, stronger effect = lower value 0.92 | S. cerevisiae deletion strains, locus YKL009W, strain mrt4, stronger effect = lower value 1.01 | S. cerevisiae deletion strains, locus YKL068W, stronger effect = lower value 0.984 | S. cerevisiae deletion strains, locus YKL085W, strain MDH1 (second series), stronger effect = lower value 0.984 | S. cerevisiae deletion strains, locus YKL085W, strain MDH1, stronger effect = lower value 0.984 | S. cerevisiae deletion strains, locus YKR001C, strain vps1, stronger effect = lower value 0.912 | S. cerevisiae deletion strains, locus YKR026C, strain gcn3, stronger effect = lower value 0.992 | S. cerevisiae deletion strains, locus YKR091W, strain srl3, stronger effect = lower value 0.988 | S. cerevisiae deletion strains, locus YLR039C, strain RIC1, stronger effect = lower value 0.914 | S. cerevisiae deletion strains, locus YLR058C, strain SHM2, stronger effect = lower value 0.9 | S. cerevisiae deletion strains, locus YLR113W, strain HOG1, stronger effect = lower value 0.983 | S. cerevisiae deletion strains, locus YLR262C, strain YPT6 (second series), stronger effect = lower value 0.994 | S. cerevisiae deletion strains, locus YLR262C, strain YPT6, stronger effect = lower value 0.928 | S. cerevisiae deletion strains, locus YLR357W, strain rsc2, stronger effect = lower value 0.932 | S. cerevisiae deletion strains, locus YLR370C, strain arc18, stronger effect = lower value 0.984 | S. cerevisiae deletion strains, locus YLR384C, strain iki3, stronger effect = lower value 1.01 | S. cerevisiae deletion strains, locus YMR231W, strain pep5, stronger effect = lower value 0.991 | S. cerevisiae deletion strains, locus YMR263W, strain SAP30, stronger effect = lower value 0.922 | S. cerevisiae deletion strains, locus YMR307W, strain GAS1, stronger effect = lower value 0.909 | S. cerevisiae deletion strains, locus YNL183C, strain NPR1, stronger effect = lower value 0.927 | S. cerevisiae deletion strains, locus YNL209W, strain ssb2, stronger effect = lower value 1.01 | S. cerevisiae deletion strains, locus YNL250W, strain rad50, stronger effect = lower value 0.936 | S. cerevisiae deletion strains, locus YNL271C, strain bni1, stronger effect = lower value 0.963 | S. cerevisiae deletion strains, locus YNL298W, strain CLA4, stronger effect = lower value 0.97 | S. cerevisiae deletion strains, locus YNR049C, strain mso1, stronger effect = lower value 0.951 | S. cerevisiae deletion strains, locus YNR052C, strain pop2, stronger effect = lower value 0.948 | S. cerevisiae deletion strains, locus YOL012C, strain htz1 0.241 | S. cerevisiae deletion strains, locus YOR061W, strain CKA2, stronger effect = lower value 0.967 | S. cerevisiae deletion strains, locus YOR083W, strain WHI5, stronger effect = lower value 0.916 | S. cerevisiae deletion strains, locus YOR106W, strain vam3, stronger effect = lower value 0.871 | S. cerevisiae deletion strains, locus YOR184W, strain ser1, stronger effect = lower value 0.896 | S. cerevisiae deletion strains, locus YOR231W, strain MKK1, stronger effect = lower value 0.977 | S. cerevisiae deletion strains, locus YPL055C, strain LGE1, stronger effect = lower value 0.775 | S. cerevisiae deletion strains, locus YPL106C, strain sse1, stronger effect = lower value 1.04 | S. cerevisiae deletion strains, locus YPL256C, strain CLN2, stronger effect = lower value 1.01 | S. cerevisiae deletion strains, locus YPR141C, strain kar3, stronger effect = lower value 0.959
